Results published in the supplement of paper PMC6555819.

Key:
Test in all cases: PBM binding z-score (relative to random genomic background probes); higher = stronger binding; sequences stand for … in GC…GCGATTGACAGCGTAGAATGAAGG
[1] = system: PPARg:RXRa DBDmut IVT, anti-RXR (DBD mutation: RXRa K156A/R161A, NR concentration 270 nM, RXRa partner concentration 90 nM)
In short: (§1)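 The probes on custom Agilent 4×180K protein-binding microarrays were double-stranded, with 34-nt variable regions bearing direct-repeat seeds, single-nucleotide variants, half-site ablations and random human genomic background sequences. Incubation lasted 1 h with ligand-free nuclear receptor dimers in PBS pH 7.4, 2% milk, 0.02% Triton X-100, 1 mM DTT, 0.2 mg/mL BSA and 0.4 mg/ml salmon testes DNA. Antibodies against each partner (one per run) detected bound dimers, and fluorescence scans were regression-normalized. Binding z-scores take the random background probes as reference.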

[2] = system: PPARg:RXRa IVT, anti-PPARg (NR concentration 270 nM, RXRa partner concentration 90 nM)
In short: as §1

[3] = system: PPARg DBDmut:RXRa IVT, anti-PPARg (DBD mutation: PPARg1 K132A/R137A, NR concentration 270 nM, RXRa partner concentration 90 nM)
In short: as §1

[4] = system: PPARg DBDmut IVT, anti-PPARg (DBD mutation: PPARg1 K132A/R137A, NR concentration 270 nM)
In short: as §1

[5] = system: PPARg homodimer (NR concentration 180 nM)
In short: as §1

[6] = system: PXR:RXRa (NR concentration 270 nM, RXRa partner concentration 90 nM)
In short: as §1

[7] = system: PXR homodimer (NR concentration 270 nM)
In short: as §1

[8] = system: RARa:RXR (NR concentration 270 nM, RXRa partner concentration 90 nM)
In short: as §1

[9] = system: RARa homodimer (NR concentration 270 nM)
In short: as §1

[10] = system: RARb:RXRa (NR concentration 270 nM, RXRa partner concentration 90 nM)
In short: as §1

[11] = system: RARb homodimer (NR concentration 270 nM)
In short: as §1

[12] = system: RARg:RXRa (NR concentration 270 nM, RXRa partner concentration 90 nM)
In short: as §1

[13] = system: RARg homodimer (NR concentration 270 nM)
In short: as §1

[14] = system: RXRa DBDmut IVT, anti-RXR (DBD mutation: RXRa K156A/R161A, NR concentration 90 nM)
In short: as §1

[15] = system: THRa:RXRa (NR concentration 90 nM, RXRa partner concentration 90 nM)
In short: as §1

[16] = system: THRa homodimer (NR concentration 90 nM)
In short: as §1

[17] = system: VDR homodimer (NR concentration 270 nM)
In short: as §1

[18] = system: RXRa homodimer (NR concentration 180 nM)
In short: as §1

[19] = system: VDR:RXRa (NR concentration 270 nM, RXRa partner concentration 90 nM)
In short: as §1

Sequence	PBM binding z-score [1]	PBM binding z-score [2]	PBM binding z-score [3]	PBM binding z-score [4]	PBM binding z-score [5]	PBM binding z-score [6]	PBM binding z-score [7]	PBM binding z-score [8]	PBM binding z-score [9]	PBM binding z-score [10]	PBM binding z-score [11]	PBM binding z-score [12]	PBM binding z-score [13]	PBM binding z-score [14]	PBM binding z-score [15]	PBM binding z-score [16]	PBM binding z-score [17]	PBM binding z-score [18]	PBM binding z-score [19]
ATCGAAAAGTCGAAGGTGAGTATACCCACCCGAA	-0.679	0.2	0.0254	0.527	0.0253	-0.258	-0.0858	0.357	0.291	0.417	-0.251	0.436	0.586	-0.665	0.0744	-0.357	-0.0912	–	–
CCTTACGGGTCCCTGACAGGTTATAGCATTTGGA	-0.486	-0.544	-1.04	-1.23	0.149	-0.106	-0.274	-0.0622	0.466	0.205	0.357	–	0.233	-0.553	0.389	-0.0756	0.0432	0.295	-0.165
CAAACTAGGTCACAGAGGTCAAACTCCGTGCGTA	8.63	8.81	2.84	2.43	5.38	6.91	12.1	7.81	3.49	5.52	5.75	7.7	7.96	3.78	4.66	3.37	7.66	–	–
CCTACTGGGCCATACAGAGGTCATTGATCATATG	4.36	4.21	1.03	0.445	4.53	5.28	2.92	5.24	1.8	3.12	3.98	4.45	3.22	0.759	3.15	1.47	4.19	–	–
TGAATGAGGTCAAAGATCAGGGAACGTGGCGTCG	5.48	6.25	2.11	0.903	2.17	5.41	1.74	6.5	1.38	4.99	3.65	6.3	6.16	4.12	4.33	3.06	4.68	–	–
GATACACGGTCAAGGCCAGAGTACGCGTATTGAT	0.208	0.594	-0.0876	-0.79	-0.507	0.00631	-0.314	-0.159	-0.63	2.67	1.73	1.54	2.53	-0.0133	0.429	-0.515	0.324	–	–
CCTAGCAGGCGAGGGTCACTCAAGCATTTCGCTT	0.277	0.13	-1.61	-1.34	0.73	1.63	-0.241	2.62	-0.425	2.29	2.36	2.77	1.69	0.212	1.79	-0.42	0.128	–	–
CCTACTGGGCCACGAAAGGTCCTTGATTCAGTGA	5.26	4.89	-0.745	-0.678	-0.351	-0.149	-0.492	0.131	-0.655	0.686	0.647	0.00978	0.301	-0.311	0.686	-0.289	-0.692	–	–
GCTAGTGGGTCAGTAAAAGGTCACACACCGGTCG	6.37	6.63	1.17	1.14	6.87	5.62	1.8	7.01	2.96	5.12	5.72	–	6.65	0.518	4.09	1.66	2.18	6.21	4.9
CGAACTAGGTCATCGAGGACAGTGAATACATTGA	8.15	8.47	2.12	2.09	1.73	2.62	2.57	2.26	0.951	4	3.3	–	5.19	2.23	4.11	2.51	2.73	3.01	–
TGGCCTAGGTCATGGGCCAGTATACCACGCGAAC	0.46	2.6	0.17	-0.783	0.937	1.04	-0.935	2.31	-0.155	3.82	2.96	–	5.07	-0.28	2.83	0.639	-0.0403	3.6	–
GCTGCTAGGTCAACTGAAGGTCAGCTAAAGCTCG	5	4.47	-0.0557	-1.06	5.87	4.62	0.437	6.6	2.11	4.98	5.31	–	7.38	1.68	4.03	1.66	1	4.88	–
TCTCGGAGGACACGAAACGTCAGAGCTCGACATC	1.4	0.0714	-0.35	-0.247	-0.276	-0.408	-0.586	-0.175	-0.713	1.25	0.176	–	1.27	0.694	1.1	0.276	-0.34	0.0278	–
TCTGCTATGTCAACGATGGTCAGCTAATCTGCTA	0.814	-0.00611	0.00527	-0.18	-1.25	-0.217	-1.19	-0.446	-1.27	0.575	0.0556	–	0.346	0.208	-0.297	-1.24	-1.12	-0.181	–
TCTCGGAGGACACGAAAGGTCAGTGCTCGACATC	1.47	1.67	-0.413	-0.365	3.45	3.79	0.68	4.07	1.12	4.13	4.96	–	5.21	1.23	3.49	1.51	1.24	3.34	2.92
CCTGCTAGGTCAATGGTCAGCTCAAGCAGCTCGC	4.38	4.13	2.6	-0.398	1.12	0.974	-0.482	1.88	-0.428	3.79	3.02	–	4.32	1.88	2.23	0.708	0.174	1.92	–
CCTACTGGGCCAATAAGGTCATTGATGCCGATAA	3.88	4.4	-0.359	-0.0114	1.04	3.77	3.17	3.56	0.431	3.17	3.48	–	2.87	1.09	4	3.44	2.76	2.78	–
TAGCCTAGGTCATTGGGCCAGTATAGTACGCATC	2.86	3.89	0.41	0.0888	0.963	1.58	-0.104	2.17	-0.237	3.59	3	–	4.22	1.6	2.83	0.768	0.954	2.73	–
GCTGCTAGGTCAACTGATGGTGAGCTAAAGCTCG	5.09	4.15	-0.747	-0.586	1.16	1.22	-0.899	2.11	-0.283	4.28	3.06	–	5.32	1.5	2.86	0.689	-0.42	2.69	–
TCTAGTTGGTGACGGAGGTCACACACGACGGGTA	1.77	3.08	0.76	0.756	2.31	3.78	0.917	3.78	0.681	3.36	3.88	–	3.21	0.917	3.41	2.23	1.83	4.29	3.98
CCTCGGAGGACAACAGGAGGTCAAAGCTGCCAGA	0.133	1.07	-0.509	-2.06	2.31	4.04	1.35	4.12	0.524	3.25	3.77	–	3.86	0.524	3.43	1.34	2.4	3.56	–
CCTAGCAGGCCAGGTTCACTCAAGCATTTCGCTT	0.866	-0.316	-1.77	-0.982	-0.179	0.776	0.391	0.488	-0.298	0.579	0.543	–	0.106	2.28	0.5	0.0438	3.42	0.844	–
TAGCCTAGCTCATTCAGGGGCCAGTATAGAAAGC	-0.101	-0.269	-0.969	-0.592	-1.77	-0.527	-0.788	-0.603	-1.25	-0.199	-0.0305	–	-0.378	-0.495	-0.465	-0.799	-0.369	-0.481	–
GATACAGGGTCAACTAGAGGCCAGAGTATGGAAA	2.63	3.97	1.7	0.682	3.88	4.77	0.995	6.02	0.807	4.8	3.92	–	5.56	2.92	3.79	0.92	2.44	6.53	–
ACTAATTGGTCAGCTGAGGTCACACACAATTCGG	1.58	2.86	1.1	1.2	2.75	5.67	1.67	4.72	1.56	3.91	4.72	–	4.46	1.68	5.12	5.41	3.46	4.65	–
CGTCCAAGGTCACCAGGTCAGTGAAAGCGACGTG	4.53	5.56	0.432	-0.2	5.06	5.13	1.21	6.39	2.58	5.42	5.13	–	7.7	3.61	4.45	4.12	3.44	7.13	–
AACGAAAGGTCGACGAGGTGAGTATACACCGTTT	0.793	1.94	0.978	0.568	1.32	2.95	0.578	3.56	0.305	3.91	3	–	3.73	1.64	3.85	0.519	0.772	4.41	–
TTACCGAGGTGAAAGGTCGTTGATGCACGCCTTG	3.24	5.19	0.609	0.681	2.03	4.58	0.0493	6.71	-0.0852	3.11	2.67	–	1.87	0.775	3.7	0.983	1.47	6.76	–
